Shown are actives, neighbours in structure and some others; about 13% of the full set was active somewhere.
Shiga toxin inh: inhibitors of Shiga toxin in Vero cells; Vero cells, Shiga toxin protein synthesis inhibition reporter; 9.2% of 290,000 active; inhibition, % at 38.7 µM; in the data active = inhibition mostly above about 28%, no sharp cut-off; inactive = mostly below about 43%
Cycloheximide cs: counter-screen hit for Shiga toxin inhibitors, cycloheximide; cell reporter, cycloheximide protein synthesis inhibition counterscreen; max response, %; 12% of 300,000 active; AID 2314; in the data active = max response mostly above about 13%, no sharp cut-off; inactive = mostly below about 14%; note: read at 38.3 µM for the half of the compounds with a filed dose
Marburg entry inh: blocks Marburg virus binding to or entry into cells | Marburg virus pseudotyped entry inhibition, cell reporter | Potency, µM (top dose mostly 37.8 µM), most hits filed as inhibitors | 1.8% of 300,000 active | AID 540276; calls by dose curve; tested in HEK293 cells
FMDV antiviral: antivirals against foot and mouth disease virus | FMDV antiviral cell-based qHTS | AID 1159524 | 1.2% of 410,000 active | Potency, µM (top dose mostly 57.9 µM), hits mostly inhibitors; calls by dose curve; tested in HEK293T cells; note: read-out not given here; nearly all actives have a fitted effect of over 45% in size
HCV inhibitor: inhibitors of hepatitis C virus infection; Huh7.5.1 HCVcc-Cre infection, luciferase reporter, 44 h; Potency, µM (top dose mostly 41.8 µM), hits mostly inhibitors; 3.4% of 340,000 active; active = well fitted inhibition curve with a large enough effect; inconclusive = small, poorly fitted or top-dose-only effect, or another doubt; inactive = no such curve, though single readings can be large or run the other way
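Seed cells (1,000/well) for 4 h; treat with compound and infect with HCVcc-Cre, moi about 0.5. Incubate 44 h, then detect luciferase activity.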
Lassa entry inh: inhibitors of Lassa virus binding or cell entry; Lassa virus pseudotype entry inhibition, cell reporter; Potency, µM (highest dose often 37.9 µM), hits mostly inhibitors; 1.2% of 300,000 active; calls by dose curve; tested in HEK293 cells; note: nearly all actives have a fitted effect of over 50% in size
A number is an active result.

What do the screens show for `CCN(CC)CCNC(=O)CCc1c(C)nc2c(c(C)nn2-c2ccc(C)cc2)c1C`?
Shiga toxin inh: inactive; Cycloheximide cs: inactive; FMDV antiviral: inactive; HCV inhibitor: 3.55µM

Results for CN(C)c1ccc(N=Cc2ccco2)cc1 ?
Shiga toxin inh: 99; Cycloheximide cs: 55; Marburg entry inh: inactive; FMDV antiviral: inactive; HCV inhibitor: inactive; Lassa entry inh: inactive

Results for COc1ccc(C(c2nnnn2Cc2cccs2)N2CCN(c3ccccc3F)CC2)cc1 (stereo not drawn) ?
Shiga toxin inh: inactive; Cycloheximide cs: inactive; Marburg entry inh: inconclusive; FMDV antiviral: inactive; HCV inhibitor: inconclusive; Lassa entry inh: inconclusive

How did Cc1cc(C)n(CC(=O)N/N=C/c2ccc([N+](=O)[O-])s2)n1 do in these assays?
Shiga toxin inh: inactive; Cycloheximide cs: inactive; Marburg entry inh: inconclusive; FMDV antiviral: inactive; HCV inhibitor: inconclusive; Lassa entry inh: inconclusive

How did Cc1ccc(S(=O)(=O)N(C)Cc2nc(-c3ccccc3)oc2C)cc1 do in these assays?
FMDV antiviral: inactive; Lassa entry inh: inactive

What do the screens show for `COC(=O)Nc1ccc(S(=O)(=O)N2CCCc3cccc(O)c32)cc1`?
Shiga toxin inh: inactive; Cycloheximide cs: inactive; FMDV antiviral: inactive; HCV inhibitor: 11.2µM

Results for CCOC(=O)c1c(NC(=O)CSc2cn(CCNC(=O)c3ccc(OCC)cc3)c3ccccc23)sc2c1CCCC2 ?
Marburg entry inh: inconclusive; FMDV antiviral: inactive; Lassa entry inh: inactive

How did Cc1ncc(CO)c(/C=N/N=C/c2ccccc2O)c1O do in these assays?
Shiga toxin inh: inactive; Cycloheximide cs: 16.0; Marburg entry inh: inactive; FMDV antiviral: inactive; HCV inhibitor: inactive; Lassa entry inh: inconclusive

How did O=C(N/N=C/C(Br)=C/c1ccccc1)c1ccc([N+](=O)[O-])cc1 do in these assays?
Shiga toxin inh: inactive; Cycloheximide cs: inactive; FMDV antiviral: inactive; HCV inhibitor: inactive

Results for COc1ccccc1CNS(=O)(=O)c1csc(C(N)=O)c1 ?
Shiga toxin inh: inactive; Cycloheximide cs: inactive; Marburg entry inh: inactive; FMDV antiviral: inactive; HCV inhibitor: inactive; Lassa entry inh: inactive

Results for Cn1cccc1/C=N/NC(=O)c1cc(-c2cccs2)nc2ccccc12 ?
Shiga toxin inh: inactive; Cycloheximide cs: inactive; Marburg entry inh: inconclusive; FMDV antiviral: inactive; HCV inhibitor: inconclusive; Lassa entry inh: inactive

How did CCOC(=O)N(CC)c1ccc(C(O)(C(=O)OCC)C(F)(F)F)cc1 (stereo not drawn) do in these assays?
Shiga toxin inh: inactive; Cycloheximide cs: inactive; Marburg entry inh: inactive; FMDV antiviral: inactive; HCV inhibitor: inactive; Lassa entry inh: 10µM

Results for C1CN(c2nc3nonc3n3nnnc23)CCO1 ?
Shiga toxin inh: inactive; Cycloheximide cs: inactive; Marburg entry inh: inactive; FMDV antiviral: inactive; HCV inhibitor: inactive; Lassa entry inh: inactive

How did O=C(Cc1coc2ccc3ccccc3c12)NCc1ccccc1 do in these assays?
Shiga toxin inh: inactive; Cycloheximide cs: inactive; Marburg entry inh: inconclusive; FMDV antiviral: inactive; HCV inhibitor: 10µM; Lassa entry inh: inactive

How did S=c1[nH]nc(-c2ccc3ccccc3n2)n1-c1ccc2c(c1)OCCO2 do in these assays?
Shiga toxin inh: inactive; Cycloheximide cs: inactive; Marburg entry inh: inactive; FMDV antiviral: inactive; HCV inhibitor: inactive; Lassa entry inh: inactive

What do the screens show for `Cc1oc2ccc(O)cc2c1C(=O)c1ccc(Cl)cc1`?
Shiga toxin inh: inactive; Cycloheximide cs: 17; Marburg entry inh: inactive; FMDV antiviral: inactive; HCV inhibitor: inconclusive; Lassa entry inh: inactive

Results for O=c1c(F)cn(C2CCCO2)c(=O)n1Cc1c(Cl)cccc1Cl (stereo not drawn) ?
Shiga toxin inh: inactive; Cycloheximide cs: inactive; Marburg entry inh: inactive; FMDV antiviral: inactive; Lassa entry inh: inactive

What do the screens show for `COc1ccc(N2CCN(C(CNC(=O)c3cccc(OC)c3)c3cccnc3)CC2)cc1` (stereo not drawn)?
FMDV antiviral: inactive; Lassa entry inh: inactive

Results for CCCCOc1ccc(C(=O)Nc2cccc(C)n2)cc1 ?
Shiga toxin inh: 73.6; Cycloheximide cs: 43.2; Marburg entry inh: inconclusive; FMDV antiviral: inactive; HCV inhibitor: inconclusive; Lassa entry inh: inconclusive

What do the screens show for `CN(C)c1ccc(/C=N/NC(=O)CCCO)cc1`?
Shiga toxin inh: 63.4; Cycloheximide cs: 41.4; Marburg entry inh: inconclusive; FMDV antiviral: inactive; HCV inhibitor: inactive; Lassa entry inh: inactive

What do the screens show for `COc1ccc(C(=O)NCCn2cc(SCc3cccc(F)c3)c3ccccc32)cc1OC`?
Marburg entry inh: inconclusive; FMDV antiviral: 17.8µM; Lassa entry inh: inconclusive

How did CCCN1CCCC(c2ccc(Nc3nc(Nc4cc(F)ccc4C(N)=O)c4cc[nH]c4n3)c(OC)c2)C1 (stereo not drawn) do in these assays?
Lassa entry inh: 14µM

Results for CCc1ccc(OC(=O)c2cncc(Br)c2)cc1 ?
Shiga toxin inh: inactive; Cycloheximide cs: 18.2; Marburg entry inh: inconclusive; FMDV antiviral: inactive; HCV inhibitor: inactive; Lassa entry inh: inconclusive

What do the screens show for `Cc1ccc(NC(=O)CCC(=O)c2cccs2)cc1`?
Shiga toxin inh: inactive; Cycloheximide cs: 16; Marburg entry inh: inactive; FMDV antiviral: inactive; HCV inhibitor: inactive; Lassa entry inh: inactive

How did O=C(OCc1nc2ccccc2s1)C1CCN(C2=NS(=O)(=O)c3ccccc32)CC1 do in these assays?
Shiga toxin inh: 60; Cycloheximide cs: 61; Marburg entry inh: inactive; FMDV antiviral: inactive; HCV inhibitor: inactive; Lassa entry inh: inactive

What do the screens show for `c1ccc2c(c1)nnn1c3ccccc3nc21`?
Shiga toxin inh: 79.7; Cycloheximide cs: 34.4; Marburg entry inh: inactive

What do the screens show for `CCN(CC)c1nc(-c2ccc(C(C)(C)C)cc2)nc2ccccc12`?
FMDV antiviral: inconclusive; Lassa entry inh: 12.6µM

Results for CC(C)c1nnc(NC(=O)C2CCCN2C(=O)Nc2ccc(F)cc2)s1 (stereo not drawn) ?
Shiga toxin inh: inactive; Cycloheximide cs: inactive; Marburg entry inh: inactive; FMDV antiviral: inactive; HCV inhibitor: inactive; Lassa entry inh: inactive

Results for O=C(NNC(=O)c1ccccc1F)c1ccc(-c2ccccc2Cl)o1 ?
FMDV antiviral: inactive

How did COCCOC(=O)c1c(C)oc2ccc(OC(=O)c3c(OC)cccc3OC)cc12 do in these assays?
Shiga toxin inh: inactive; Cycloheximide cs: inactive; Marburg entry inh: inconclusive; FMDV antiviral: inconclusive; HCV inhibitor: 7.9µM; Lassa entry inh: inconclusive

Results for Cc1ccc(S(=O)(=O)/N=C(/NC(=S)Nc2ccccc2)c2ccccc2)cc1 ?
Shiga toxin inh: 73; Cycloheximide cs: 30; Marburg entry inh: inactive; FMDV antiviral: inactive; HCV inhibitor: inactive; Lassa entry inh: inconclusive

Results for CN(c1ccc(F)cc1)S(=O)(=O)c1ccc(Cl)c(C(=O)Nc2ccncc2)c1 ?
Marburg entry inh: inactive; FMDV antiviral: 20µM; HCV inhibitor: inconclusive; Lassa entry inh: inactive

What do the screens show for `CC(=O)Nc1cc(-c2cccc(C(=O)N(C)C)c2)cn2c(-c3ccc(F)cc3)cnc12`?
FMDV antiviral: inactive
